Source: PubChem BioAssay (National Center for Advancing Translational Sciences (NCATS))
This is a sample that favours compounds with a hit; in the whole collection about 1.4% have one here.
TCR act – activates T cell receptor signaling; primary human leukocytes, anti-CD3, IL-2 HTRF, 48 h; Potency, µM (doses to about 9.22 µM), for inactives: at the top dose activation of IL-2 secretion, usual class: activators; 330,000 tested, under 10 active; AID 504894; further: % of control where 0% means no effect
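Human primary leukocytes + a-CD3 beads + cpd, 48 hr; IL-2 in supernatant by HTRF (ex 320nm / em 665nm). No co-stimulatory signal supplied.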
p53 reactivation – re-activators of mutant p53; H1299 p53-A138V BP100-luciferase reporter, luminescence, 24 h; Potency, µM (doses to about 92.2 µM), for inactives: top-dose activity change, positive = activation, actives largely listed as activators; 320,000 tested, 0.063% active; AID 504706; further: potency means the concentration at half of the fitted maximal effect; % of control where 0% means no effect; nearly all actives have a fitted effect of over 45% in size
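H1299 (p53-null), stable ts p53-A138V + BP100-Luc; 1000 cells/well, Opti-MEM/10% FBS; cpd 4 pt, 1:5; 24 h, 37 deg C, 5% CO2; detection reagent 10 min RT; luminescence.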
GLS inhibitor – blocks human kidney-isoform glutaminase activity | GLS enzymatic activity, qHTS titration | Potency, µM (top dose mostly 45.5 µM), without a hit: at the highest dose activity change, negative = inhibition, actives largely listed as inhibitors | 410,000 tested, 0.21% active | AID 624170; further: potency means the concentration at half of the fitted maximal effect; on the % scale 0 is the no-effect control and ±100 the full control effect
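Assay buffer: 45 mM KH2PO4 pH 8.2, 0.02% Tween-20. hKGA acts on L-glutamine (1 mM solution added); product glutamate is reported by an oxidase/peroxidase Amplex Red coupling, with fluorescence taken at baseline and 30 min.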
N370S GC – N370S glucocerebrosidase modulation, Gaucher chaperone candidate | P04062 | N370S GC spleen homogenate, 4MU-glucoside fluorescence | Potency, µM (doses to about 59.4 µM), inactives show at the highest dose activity change, negative = inhibition, most hits filed as inhibitors | 330,000 tested, 0.092% active;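 further: potency means the concentration at half of the fitted maximal effect; 0% = full enzyme activity and -100% = no enzyme basal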
BRCA1 expr up – BRCA1 expression activation; Potency, µM (doses to about 46.1 µM), for inactives: top-dose activation, actives largely listed as activators; MCF7-BRCA1-FFLuc reporter, luminescence, 48 h; response scale: scaled: vehicle 0%, 10 µM genistein 100%; 380,000 tested, 1.1% active; further: potency means the concentration at half of the fitted maximal effect; nearly all actives have a fitted effect of over 80% in size
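MCF7 cells carrying a BRCA1-firefly luciferase reporter (2000 cells/well, phenol-red free MEM) were attached for 2 h at 37 °C, then given compounds for 48 h. Luminescence was read 15 min after luciferase reagent; activity normalized to genistein (10 microM) and DMSO.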
TSHR antag – blocks TSH signaling through the human TSH receptor; 330,000 tested, 0.2% active; activity change, negative = inhibition, % at 11.5 µM; AID 504810; P16473; TSHR-expressing cells, TSH-stimulated cAMP HTRF, 2 h; active compounds read low;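 active means activity change below a set negative limit, meaning inhibition stronger than a set level, cut at about -70% in these data; inconclusive means activity change between two set negative limits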; further: on the % scale 0 is the no-effect control and ±100 the full control effect
Target sequence (P16473 whole entry, looked up): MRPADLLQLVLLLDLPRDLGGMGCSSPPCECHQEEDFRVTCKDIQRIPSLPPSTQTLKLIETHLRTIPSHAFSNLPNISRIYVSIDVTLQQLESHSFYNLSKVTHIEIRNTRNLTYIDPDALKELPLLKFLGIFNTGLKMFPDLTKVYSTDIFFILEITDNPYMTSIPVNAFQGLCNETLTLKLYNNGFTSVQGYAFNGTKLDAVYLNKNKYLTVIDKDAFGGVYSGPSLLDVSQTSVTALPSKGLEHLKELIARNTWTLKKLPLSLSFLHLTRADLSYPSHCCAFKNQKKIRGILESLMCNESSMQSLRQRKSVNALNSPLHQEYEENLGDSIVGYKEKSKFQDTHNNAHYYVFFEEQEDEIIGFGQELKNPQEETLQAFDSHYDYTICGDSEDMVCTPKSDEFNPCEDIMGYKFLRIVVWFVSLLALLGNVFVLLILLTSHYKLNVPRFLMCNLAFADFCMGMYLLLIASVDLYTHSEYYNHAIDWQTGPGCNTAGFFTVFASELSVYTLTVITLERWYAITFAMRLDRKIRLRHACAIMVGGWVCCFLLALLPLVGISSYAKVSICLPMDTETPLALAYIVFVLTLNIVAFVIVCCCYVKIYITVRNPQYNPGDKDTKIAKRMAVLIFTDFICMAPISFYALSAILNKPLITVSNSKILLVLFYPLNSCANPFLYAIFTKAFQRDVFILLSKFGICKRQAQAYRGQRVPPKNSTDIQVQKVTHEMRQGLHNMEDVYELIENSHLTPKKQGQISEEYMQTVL
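Competitive HTRF cAMP read-out (cryptate anti-cAMP antibody, cAMP-d2; 30 min, room temperature) in freshly harvested TSHR cells. Compounds added before TSH at EC80 (4nM final), followed by 2 hours' incubation at 37 deg C.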
Starred values were filed as active, the others as inactive; u = inconclusive; x = not tested or not shown; [ ] = dose if it differs, or a comment. Unless noted, the call rests on the fitted dose curve; in most records, active means well fitted curve in the direction sought with a large enough effect; inconclusive means small, poorly fitted or top-dose-only effect, or another doubt; inactive means no such curve, though single readings can be large; an effect the other way counts as inactive or inconclusive.

SMILES	TCR act	p53 reactivation	GLS inhibitor	N370S GC	BRCA1 expr up	TSHR antag
CCOc1ccc(NC(=O)COC(=O)c2ccccc2OCc2ccccc2Br)cc1	x	x	x	x	0%	x
Cc1ccc(C)c(NC(=O)Nc2ccc3c(c2)OCO3)c1	-2%	u	9%	-12%	92%	-5
O=c1cc(-c2ccccc2Cl)oc2cc(O)cc(O)c12	-7%	7%	11%	8%	u	-10
CCOC(=O)C1=C(c2ccccc2)NC(N)=NC1c1ccc(OCc2ccc(C(=O)OC)cc2)cc1 (stereo not drawn)	3%	5%	-5%	11µM*	-42%	-7
Cc1ccccc1CNC(=O)c1ccc2[nH]c(C)c(C)c2c1	x	x	6%	x	x	x
CC(C)C1Nc2ccc(C(=O)N3CCN(c4ccccn4)CC3)cc2NC1=O (stereo not drawn)	0%	11%	1%	-14%	2%	-113*
Clc1ccc(OCCCN2CCCCC2)c(Br)c1	-3%[46.1 µM]	u	-1%	3%	10µM*	10
O=C(N/N=C\c1ccc(COc2ccc([N+](=O)[O-])cc2)o1)c1ccc(Cl)cc1	5%	-7%	12%	2%	-28%	1
O=c1[nH]c(C2CCN(S(=O)(=O)c3cccc(Cl)c3)CC2)nc2c1nnn2Cc1ccccc1	-6%	4%	u	-27%	-53%	-103*
COC(=O)c1ccccc1S(=O)(=O)N1CCc2nc(-c3ccc(OC)cc3C)c3c(c2C1)CO[C@@H](c1ccccc1)C3	x	x	x	-13%[12.8 µM]	x	x
O=C(NC(=S)NCC1COc2ccccc2O1)c1ccccc1 (stereo not drawn)	0%[46.1 µM]	5%	0%	13%	-1%	-14
CCN(CC)CCCOc1cc2nc(N3CCCN(C)CC3)nc(NC3CCN(C)CC3)c2cc1OC	x	x	x	x	-27%	x
COc1ccc(OCc2nc3ccccc3n2Cc2ccc(C(C)(C)C)cc2)cc1	x	x	-3%	x	4.5µM*	x
COc1ccc(CNc2ncnc3nc[nH]c23)cc1OC	x	x	x	x	6%	x
COCCNc1c(-c2cc3ccc(C)c(C)c3[nH]c2=O)nc2ccccn12	-1%	14%	u	-12%	2.2µM*	-2
c1ccc(OCCSc2ncnc3nc[nH]c23)cc1	x	x	4%	x	8.9µM*	x
CNC(=S)N1CCN(c2nc3ccccc3s2)CC1	-5%	7%	-10%	28%	7.1µM*	2
CN(CCO)c1ccc(C=NNc2ccc([N+](=O)[O-])cc2S(=O)(=O)Nc2ccccc2C(=O)O)cc1	-2%	1%	11µM*	x	15%	13
O=S(=O)(Nc1ccc(-c2nc3cccnc3s2)cc1)c1ccc(Cl)s1	-2%	15%	-2%	11%	48%	-15
CN(C)c1ccc(/C=C/c2ccnc3ccccc23)cc1O	x	x	x	x	13%	x
O=C(CSc1nnnn1Cc1ccccc1)c1ccc(F)cc1	8%	11%	-5%	-2%	u	4
C/C(N)=C(/C#N)C(=O)COC(=O)c1cc(C)n(-c2ccc(F)cc2)c1C	7%	u	-10%	6%	8.9µM*	-27
CC(=O)N/N=c1\sc2ccccc2n1C	-2%	-3%	-8%	1%	-9%	2
Nc1nc2nc[nH]c2c(=O)[nH]1	-3%	2%	7%	-8%	8%	-71*
O=C(NC(=S)Nc1cccc([N+](=O)[O-])c1)c1ccccc1	2%	u	3%	4%	11µM*	5
SMILES	TCR act	p53 reactivation	GLS inhibitor	N370S GC	BRCA1 expr up	TSHR antag
COc1ccccc1Cn1c(=S)[nH]c2cc(C(=O)NCC(OC)OC)ccc2c1=O	-2%	-3%	10µM*	-8%	-21%	-2
COc1c(C)cc(Br)cc1C(=O)Nc1ccc(N2CCN(S(C)(=O)=O)CC2)cc1	2%	11%	8%	0%	5%	2
CC(=O)N/N=C\c1ccccc1OC/C=C/c1ccccc1	-14%	18%	17%	5%	2.8µM*	-43
Clc1ccc(-c2nnc(CCc3ccccc3)o2)c(Cl)c1	2%	22%	-4%	9%	11µM*	-8
COc1ccccc1-c1cc2nc(C)c(CCC(=O)NCCc3ccc(SC)cc3)c(C)n2n1	x	x	-10%	x	x	x
O=C(Cn1ncc(Cl)c(Cl)c1=O)N1CCN(S(=O)(=O)c2ccc3ccccc3c2)CC1	5%[46.1 µM]	-42%	-9%	2%	-97%	-79*
O=c1cnc2cncnc2n1Cc1ccccc1	x	x	x	-25%	x	x
Cc1cc(/C=C2\SC(=S)NC2=O)c(C)n1-c1cccc(O)c1	7%	u	40%	26%	2.8µM*	-42
COc1cccc(/C=N/Nc2nc3ccccc3[nH]2)c1OC	3%	6%	u	-2%	7.9µM*	0
COc1ccc(-c2nn(C)c3sc(C(=O)Nc4cc(OC)c(OC)c(OC)c4)cc23)cc1OC	x	x	-13%	x	x	x
COC(=O)c1c(C)nc(C)c(C(=O)OC)c1-c1cccs1	0%	-2%	2%	17%	-22%	4
Cn1c(C(=O)N2CCCC(C(=O)O)C2)cc2sccc21 (stereo not drawn)	2%	-2%	-5%	20%	-2%	0
CN(C)C(=O)c1cc(C(=O)c2ccc(C(F)(F)F)cc2)c[nH]1	3%	17%	3%	-7%	10µM*	0
COc1ccc(C(=O)CSC(=S)N2CCCCC2)cc1	x	x	4%	x	3.2µM*	x
CCC(=O)Nc1ccc(C(=O)Nc2cccc(C)n2)cc1	3%	7%	-10%	-16%	2.5µM*	1
CCOc1ccc(N)c(SSc2cc(OCC)ccc2N)c1	5%	u	-14%	-20%	-28%	-3
O=C(CCCOc1ccccc1)N1CCN(c2ccccc2)CC1	-5%	u	6%	7%	u	-5
Oc1ccccc1-c1nnc(COc2ccc(Cl)cc2Cl)o1	-3%	u	25%	4%	13µM*	-12
OC(CNc1nc(-c2cccnc2)nc2ccccc12)c1ccccc1 (stereo not drawn)	0%	-9%	-9%	10µM*	-37%	-11
CCCC(CCC)C(N)=O	x	x	-5%	x	x	x
COc1ccc(CC(=O)Nc2c(C(=O)Nc3ccc(F)cc3)oc3ccccc23)cc1OC	x	x	0%	x	36%	x
